This note sets out measurements from PubChem BioAssay (NCATS).

Structures are written as SMILES. Inconclusive results are not listed. Calls of active or inactive are those of the source. Unless noted, calls follow the shape of the dose curve; as a rule, active = well fitted inhibition curve with a large enough effect; inconclusive = small, poorly fitted or top-dose-only effect; inactive = flat fitted curve, though single readings scatter.

Experiment [1] can be described thus: AP1 Signaling Pathway (AID 357; active = well fitted curve in either direction with a large enough effect, not every such curve was filed as active; also: % is scaled to controls: 0 for no effect and ±100 for the full control effect). The method in brief: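 ME-180 cells with beta-lactamase reporter under AP-1 response element, stimulated with EC50 EGF; compounds tested in titration series, 5 h at 37 °C. CCF4 substrate added 2.5 h at room temperature; 460/530 nm emission ratio gave %activity and AC50.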
Experiment [2] in a line: Stat Signaling Pathway (AID 446; active = well fitted curve in either direction with a large enough effect, not every such curve was filed as active;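 also: ME-180 cervical cancer cells given 40 pM IL-6 alongside compound; SIE-controlled beta-lactamase reporter measured as 460/530 nm FRET emission ratio; % is scaled to controls: 0 for no effect and ±100 for the full control effect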). The method, boiled down:
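Screening format detects activators and inhibitors alike: ME-180 SIE-bla cells stimulated at 40 pM IL-6 for 5 hrs with compound, then dual-emission beta-lactamase read at 405 nm excitation.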

In experiment [3] the target is Glucocorticoid receptor (Homo sapiens) (UniProt P04150). Briefly: GR-GFP Redistribution (AID 450;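 active = compounds whose dose series gives a full or clear partial fitted curve of increased nuclear translocation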; also: potency is read from the fitted curve at half-maximal effect). Conditions: U2OS GR-GFP nuclear translocation, laser cytometry, 2 h.
The target is the same in experiment [4]. The experiment can be described thus: GR-EFC Redistribution (AID 451; calls by dose curve; also: potency is read from the fitted curve at half-maximal effect). To be noted: CHO-K1 GR-EFC translocation, beta-gal luminescence, 2 h. The method, boiled down: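 CHO-K1 cells stably expressing nuclear-localized β-gal enzyme acceptor and GR fused C-terminally to the enzyme donor fragment; ligand-driven nuclear translocation restores β-gal by complementation. Compounds titrated up to 46 uM final, 2 h at 37 °C; luminescence read.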

For experiment [5], the target named is Mitogen-activated protein kinase 10 (Mus musculus) (UniProt Q61831). The experiment can be described thus: JNK3 AlphaScreen Assay (AID 530; active = well fitted curve in either direction with a large enough effect, not every such curve was filed as active;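 also: kinase came from lysate of stimulated human HepG2 cells; signal reports phosphorylation of biotinylated GST-cJun 1-79 at Ser73 with 10 µM ATP; % is scaled to controls: 0 for no effect and ±100 for the full control effect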). The method in brief:
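JNK3 came from HepG2 lysates pre-activated with IL-1beta and TNF-alpha and phosphorylated biotinylated GST-cJun (1-79) at 10 uM ATP, pH 7.6, room temperature. Compounds were titrated. AlphaScreen signal used anti-phospho-cJun (Ser73) antibody.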

Experiment [6] in a line: qHTS Assay for Lipid Storage Modulators (AID 1519; calls by dose curve). To be noted: Drosophila S3 cells, BODIPY lipid droplet/cell ratio, laser cytometry, cells loaded with oleic acid; for activity change, negative = inhibition: at 25.7 µM (top of the series). The method in brief:
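Cells seeded at 5,000 per well were treated with compounds over a concentration series and loaded with oleic acid (400 uM, as added). Lipid droplet fluorescence (488 nm excitation, 500-530 nm channel) was read by laser-scanning cytometry and normalized to 20 uM Triacsin C.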

The target of experiment [7] is Ubiquitin carboxyl-terminal hydrolase 1 (Homo sapiens) (UniProt O94782). The experiment can be described thus: Inhibitors of USP1/UAF1: Pilot qHTS (AID 504865).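 Also: rhodamine fluorescence freed from ubiquitin-rhodamine substrate followed over time; top concentration of the series differs between compounds; % is scaled to controls: 0 for no effect and ±100 for the full control effect; nearly all actives have a fitted effect of over 35% in size.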 The method, boiled down:
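In 50mM HEPES pH 7.8 containing 0.5mM EDTA, 1mM TCEP, 0.1 mg/ml BSA and 0.01% Tween-20, 1nM USP1/UAF1 is exposed to compound for 15 min, then Ub-Rho (150nM final) is added and fluorescence is read over time.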

Experiment [8] is described as follows: NFAT Signaling Pathway (AID 444; active = well fitted curve in either direction with a large enough effect, not every such curve was filed as active;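 also: carbachol stimulus at about its EC50 of 1 µM final; % is scaled to controls: 0 for no effect and ±100 for the full control effect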). To be noted: Jurkat NFAT-bla M1, carbachol, beta-lactamase ratio, 5 h; at 17.2 µM (top of the series) unless noted. The method in brief:
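Jurkat cells carrying an NFAT-driven β-lactamase reporter and co-transfected muscarinic M1 receptor were treated with compound plus carbachol (1 uM final, an EC50 level) for 5 h at 37 °C. CCF4 loading followed for 1 h at RT; 460/530 nm ratio gave %activity.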

The target of experiment [9] is 3',5'-cyclic-AMP phosphodiesterase 4B (Homo sapiens) (UniProt Q07343). Briefly: qHTS Assay for Inhibitors of PDE-IV (AID 607; active = well fitted activation curve with a large enough effect in the main read-out, with a control signal flat, not every such curve was filed as active; also: % of control where 0% means no effect). The method in brief:
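The readout is membrane depolarisation from a cAMP-sensing CNG channel, detected with a potential dye at ex 535/em 590. Cells were HEK293-derived (endogenous PDE-IV) at 1000 cells/well, titrated up to 22.9 uM final.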

Experiment [10] in a line: qHTS profiling for inhibitors of Plasmodium falciparum proliferation (AID 504749). Also: nearly all actives have a fitted effect of over 60% in size. Also: potency is read from the fitted curve at half-maximal effect.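 As to activity, negative = inhibition: 0% = DMSO vehicle and full inhibition = artemisinin control.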 To be noted: P. falciparum in erythrocytes, SYBR Green DNA, 72 h. The method in brief:
(§1)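 P. falciparum-infected erythrocytes (0.3% parasitemia, 2.5% hematocrit final) were exposed to compounds for 72 h at 37 C in 5% CO2, then lysed with SYBR Green buffer overnight at room temperature; parasite DNA fluorescence was normalized to artemisinin and DMSO controls.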

A further experiment has as its system C2A. Described as above. To be noted: P. falciparum in erythrocytes, SYBR Green DNA, 72 h; series mostly up to 12.8 µM. The method in brief: as §1
The subject of another experiment is CP191. The description is as above. Conditions: P. falciparum in erythrocytes, SYBR Green DNA, 72 h; series mostly up to 12.8 µM. The method, boiled down:
as §1

The next experiment deals with CP217. Described as above. Conditions: P. falciparum in erythrocytes, SYBR Green DNA, 72 h; series mostly up to 12.8 µM. The method in brief:
as §1

The next experiment deals with CP238. The experiment is described as above. Conditions: P. falciparum in erythrocytes, SYBR Green DNA, 72 h; series mostly up to 12.8 µM. The method in brief:
as §1

The next experiment relates to CP250. Described as above. Conditions: P. falciparum in erythrocytes, SYBR Green DNA, 72 h; series mostly up to 12.8 µM. The method in brief:
as §1

Another experiment concerns CP256. Described as above. To be noted: P. falciparum in erythrocytes, SYBR Green DNA, 72 h; series mostly up to 12.8 µM. The method in brief:
as §1

A further experiment relates to FAB9. The description is as above. To be noted: P. falciparum in erythrocytes, SYBR Green DNA, 72 h; series mostly up to 12.8 µM. The method, boiled down:
as §1

The subject of another experiment is JCK. The experiment is described as above. To be noted: P. falciparum in erythrocytes, SYBR Green DNA, 72 h; series mostly up to 12.8 µM. The method, boiled down:
as §1

The test system of the next experiment is PC49. The description is as above. To be noted: P. falciparum in erythrocytes, SYBR Green DNA, 72 h; series mostly up to 12.8 µM. The method, boiled down: as §1
The subject of a further experiment is SC27B. Described as above. To be noted: P. falciparum in erythrocytes, SYBR Green DNA, 72 h; series mostly up to 12.8 µM. The method in brief: as §1
The mark [11] stands for this setting: measured here: cell count channel max response.
[12] abbreviates: measured here: lipid channel max response.
Where [13] appears, read: at 12.8 µM (top of the series), parasite line A.
The mark [14] stands for this setting: at 12.8 µM (top of the series), parasite line B.

Chain of Ubiquitin carboxyl-terminal hydrolase 1 (Homo sapiens) (O94782 whole entry, looked up): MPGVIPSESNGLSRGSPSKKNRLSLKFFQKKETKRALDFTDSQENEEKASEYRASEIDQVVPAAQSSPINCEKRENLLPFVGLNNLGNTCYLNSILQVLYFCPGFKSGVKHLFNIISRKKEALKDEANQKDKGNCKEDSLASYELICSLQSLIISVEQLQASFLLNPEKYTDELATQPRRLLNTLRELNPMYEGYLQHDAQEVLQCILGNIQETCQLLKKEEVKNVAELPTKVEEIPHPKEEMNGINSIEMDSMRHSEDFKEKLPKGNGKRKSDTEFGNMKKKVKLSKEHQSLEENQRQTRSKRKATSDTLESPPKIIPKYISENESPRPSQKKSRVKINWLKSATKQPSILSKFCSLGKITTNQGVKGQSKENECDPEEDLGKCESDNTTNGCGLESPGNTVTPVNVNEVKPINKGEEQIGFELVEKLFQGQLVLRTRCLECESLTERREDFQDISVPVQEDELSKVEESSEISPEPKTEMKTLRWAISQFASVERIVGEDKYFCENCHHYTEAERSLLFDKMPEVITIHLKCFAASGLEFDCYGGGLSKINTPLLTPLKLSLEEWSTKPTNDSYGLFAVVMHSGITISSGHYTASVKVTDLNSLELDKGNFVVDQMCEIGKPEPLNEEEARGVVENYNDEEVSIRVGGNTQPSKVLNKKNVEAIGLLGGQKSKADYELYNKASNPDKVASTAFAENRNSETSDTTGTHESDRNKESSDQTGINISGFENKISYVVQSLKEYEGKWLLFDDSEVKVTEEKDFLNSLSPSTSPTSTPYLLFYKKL
Chain of 3',5'-cyclic-AMP phosphodiesterase 4B (Homo sapiens) (Q07343 whole entry, looked up): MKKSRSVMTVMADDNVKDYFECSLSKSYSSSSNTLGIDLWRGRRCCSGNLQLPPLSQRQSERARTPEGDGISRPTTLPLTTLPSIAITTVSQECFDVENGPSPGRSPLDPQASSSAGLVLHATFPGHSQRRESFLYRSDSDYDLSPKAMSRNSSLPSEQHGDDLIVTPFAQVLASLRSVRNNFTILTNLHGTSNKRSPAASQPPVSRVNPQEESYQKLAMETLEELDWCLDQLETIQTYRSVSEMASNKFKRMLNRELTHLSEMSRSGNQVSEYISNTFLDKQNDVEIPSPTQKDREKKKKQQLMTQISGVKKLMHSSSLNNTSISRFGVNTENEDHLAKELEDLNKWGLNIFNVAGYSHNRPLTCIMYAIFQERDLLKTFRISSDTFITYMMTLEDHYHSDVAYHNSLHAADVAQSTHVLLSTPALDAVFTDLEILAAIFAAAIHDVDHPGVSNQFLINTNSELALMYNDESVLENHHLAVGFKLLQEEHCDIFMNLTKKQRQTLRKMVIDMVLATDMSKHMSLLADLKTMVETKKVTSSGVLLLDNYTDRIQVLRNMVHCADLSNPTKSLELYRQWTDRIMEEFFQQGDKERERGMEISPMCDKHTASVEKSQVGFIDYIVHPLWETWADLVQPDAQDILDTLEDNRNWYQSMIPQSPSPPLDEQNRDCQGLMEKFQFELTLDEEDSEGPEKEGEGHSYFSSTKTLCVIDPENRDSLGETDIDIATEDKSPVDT
Chain of Glucocorticoid receptor (Homo sapiens) (P04150 whole entry, looked up, the tested form may be a part): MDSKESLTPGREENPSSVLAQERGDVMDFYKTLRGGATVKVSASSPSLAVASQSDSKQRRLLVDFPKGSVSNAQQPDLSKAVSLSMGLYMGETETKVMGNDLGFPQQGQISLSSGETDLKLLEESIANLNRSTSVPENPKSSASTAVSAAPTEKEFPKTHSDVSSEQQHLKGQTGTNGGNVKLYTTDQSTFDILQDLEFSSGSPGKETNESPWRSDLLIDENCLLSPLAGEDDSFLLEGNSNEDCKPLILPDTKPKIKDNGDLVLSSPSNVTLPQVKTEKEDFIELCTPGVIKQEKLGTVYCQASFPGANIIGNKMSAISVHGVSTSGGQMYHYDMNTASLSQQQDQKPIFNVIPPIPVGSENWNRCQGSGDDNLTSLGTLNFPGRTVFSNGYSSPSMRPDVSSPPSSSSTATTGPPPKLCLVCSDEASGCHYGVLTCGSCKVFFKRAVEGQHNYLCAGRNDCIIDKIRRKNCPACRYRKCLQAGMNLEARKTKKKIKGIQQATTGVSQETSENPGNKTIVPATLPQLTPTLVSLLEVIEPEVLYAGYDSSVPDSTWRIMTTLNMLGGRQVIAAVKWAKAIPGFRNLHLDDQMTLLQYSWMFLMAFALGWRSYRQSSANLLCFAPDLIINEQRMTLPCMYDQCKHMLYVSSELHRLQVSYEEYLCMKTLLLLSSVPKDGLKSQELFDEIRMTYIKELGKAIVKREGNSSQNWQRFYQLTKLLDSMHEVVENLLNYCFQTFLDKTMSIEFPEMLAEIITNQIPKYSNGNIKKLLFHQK

Turning to `CN1CCCN([C@@H](c2ccccc2)c2ccc(Cl)cc2)CC1`, the call in [1] and in [2] was inactive. Besides, the Potency in experiment [3] and in [4] was > 20.6 µM (inactive) throughout. In addition, the Potency result in [5] and in [7] was “inactive” each time. The activity change, negative = inhibition in [6] is -4.42% (inactive). In addition, the max response was 4.14% in experiment [6] (setting [11]) and 1.38% in [6] (setting [12]).

Regarding `CN[C@H]1[C@H](O)[C@@H](O[C@@H]2[C@H](O)[C@@H](O[C@H]3OC(CN)=CC[C@H]3N)[C@@H](N)C[C@H]2N)OC[C@@]1(C)O`, the outcome in experiment [1], in [2] and in experiment [9] was inactive. Further, the activity change, negative = inhibition is -17.3% (inactive) in [8] and 0.656% (inactive) in experiment [6]. Further, the Potency in experiment [3] and in [4] was > 20.6 µM (inactive) each time. Further, the Potency entry (in experiment [5]; in experiment [7]; with C2A; in the experiment on CP191; with CP217; with CP238) was “inactive” each time. In addition, the Potency entry in the experiment with CP250, in the experiment with CP256, in the experiment with FAB9, in the experiment with JCK, in the experiment on PC49 and with SC27B was “inactive” in each case. For the same molecule, the max response in experiment [6] (setting [11]) is -1.73%; in experiment [6] (setting [12]), -0.476%. In addition, the figures for the activity, negative = inhibition in [10] (setting [13]) and in experiment [10] (setting [14]) were 3.71% (inactive) and 6.19% (inactive), respectively.

As for `CN1C(=O)C[C@H](c2ccccc2)C1=O`, the result in experiment [1], in experiment [2] and in [9] was inactive. For the same molecule, the activity change, negative = inhibition was 35.9% (inactive) in experiment [8] and 0.325% (inactive) in [6]. The Potency in [3] and in experiment [4] was > 20.6 µM (inactive) throughout. Also, the Potency entry (in experiment [5]; in experiment [7]; with C2A; with CP191; in the experiment on CP217; with CP238) was “inactive” in each case. For the same molecule, the Potency result with CP250, in the experiment on CP256, in the experiment with FAB9, with JCK, with PC49 and in the experiment on SC27B was “inactive” in each case. Also, the max response was -28% in experiment [6] (setting [11]) and -25.7% in experiment [6] (setting [12]). Also, in [10] (at 28.7 µM (top of the series), parasite line B), the activity, negative = inhibition is -2.97% (inactive).

With `O=C(N/N=C\c1ccc([N+](=O)[O-])o1)c1ccc(O)cc1`, the outcome in experiment [1], in experiment [2] and in experiment [9] was inactive. The activity change, negative = inhibition in experiment [8] was 1.26% (inactive); in experiment [6], -1.38% (inactive). The Potency in experiment [3] is > 20.6 µM (inactive); in experiment [4], > 20.6 µM (inactive); in experiment [10] (parasite line A), 1.41 µM (active); in experiment [10] (parasite line B), 2.82 µM (active); in the experiment on C2A it was 3.16 µM (active); with CP191, 3.16 µM (active). Further, the Potency is 3.55 µM (active) in the experiment with CP217; 3.16 µM (active) with CP238; 3.16 µM (active) in the experiment with CP250; 3.55 µM (active) in the experiment on CP256; 3.16 µM (active) in the experiment on FAB9; 3.98 µM (active) with JCK. Moreover, the Potency with PC49 is 2.24 µM (active); with SC27B it was 3.55 µM (active). In experiment [5], the Potency result is “inactive”. The max response was -7.99% in experiment [6] (setting [11]) and -11.6% in experiment [6] (setting [12]).

As to `NC[C@@H]1O[C@H](O[C@H]2[C@H](O)[C@H](O[C@@H]3O[C@H](CO)[C@@H](O)[C@H](N)[C@@H]3O)[C@@H](N)C[C@H]2N)[C@@H](O)[C@H](O)[C@@H]1O`, the call in experiment [1], in experiment [2] and in experiment [9] was inactive. Further, the activity change, negative = inhibition in experiment [8] was -3.83% (inactive); in experiment [6] it was -4.16% (inactive). The Potency in experiment [3] and in [4] was > 20.6 µM (inactive) throughout. Further, the Potency result (in experiment [5]; with C2A; in the experiment on CP191; with CP217; in the experiment with CP238; in the experiment with CP250) was “inactive” each time. Moreover, the Potency entry in the experiment with CP256, in the experiment on FAB9, with JCK, in the experiment on PC49 and in the experiment with SC27B was “inactive” in each case. For the same molecule, the max response in experiment [6] (setting [11]) was -1.61%; in [6] (setting [12]), -7%. For the same molecule, the activity, negative = inhibition was 3.46% (inactive) in experiment [10] (setting [13]) and 7.68% (inactive) in experiment [10] (setting [14]).
